Shown are actives, neighbours in structure and some others; about 4.6% of the full set was active somewhere.
D1 agonist = agonists of human D1 dopamine receptor | HEK293 T-REx D1 cells, calcium flux, agonist mode | AID 504660 | P21728 | activation, % at 2 µM | actives 1% (n = 360,000); also: 0% is about no effect
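Tetracycline-induced HEK293 TREx D1 cells, force-coupled to calcium signalling, were dye-loaded with a no-wash calcium kit. Compound was pin-added after a 10 s baseline. Fluorescence was read kinetically at 1 cycle/s for 180 s, with calcium rises flagged as agonism.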
TRHR ag = agonists of human TRH receptor. activation, % at 2 µM. TRHR cells, calcium flux fluo-8, FDSS agonist mode. actives 0.18% (n = 360,000); also: 0% is about no effect
Target sequence (P34981 whole entry, looked up): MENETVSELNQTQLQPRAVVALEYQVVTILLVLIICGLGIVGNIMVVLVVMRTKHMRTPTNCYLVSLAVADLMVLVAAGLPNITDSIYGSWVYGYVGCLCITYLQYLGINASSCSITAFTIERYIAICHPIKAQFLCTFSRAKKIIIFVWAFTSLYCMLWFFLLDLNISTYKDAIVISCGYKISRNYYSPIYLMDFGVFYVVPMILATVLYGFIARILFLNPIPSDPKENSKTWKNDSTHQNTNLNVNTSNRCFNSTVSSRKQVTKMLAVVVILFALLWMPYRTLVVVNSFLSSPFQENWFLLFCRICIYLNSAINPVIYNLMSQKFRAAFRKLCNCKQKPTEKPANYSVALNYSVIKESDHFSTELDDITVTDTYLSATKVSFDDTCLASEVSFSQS
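TRHR-expressing cells loaded with fluo-8 calcium dye; 23 nL library compound pin-transferred, kinetic FDSS fluorescence (Ex 480/Em 530) recorded about 180 s for agonist-induced calcium release, before a 10 nM TRH EC20 addition for potentiator mode.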
D1 antagonist = blocks dopamine activation of the human D1 receptor; P21728; HEK293 TREx D1 cells, calcium flux, dopamine EC80; hits give low values; activity change, negative = inhibition, % at 10 µM; actives 3.2% (n = 360,000); AID 504652; in the data active = activity change below about -30%; also: % is scaled to controls: 0 for no effect and ±100 for the full control effect
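After overnight tetracycline induction at 30 C, force-coupled D1 HEK293 cells took up a no-wash calcium dye at room temperature. Compounds were added and monitored 180 s, and the response to EC80 dopamine was then recorded.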
TRHR enhancer = allosteric enhancers of human TRH receptor. enhancement, % at 2 µM. P34981. TRHR cells, fluo-8 calcium fluorescence, EC20 TRH enhancement. AID 493056. actives 0.66% (n = 360,000); in the data active = enhancement above about 30%; also: 0% is about no effect
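Enhancer read-out: after compound pinning and an initial kinetic agonist-mode read, an EC20 of TRH (10 nM final) was injected and fluo-8 calcium signal (Ex 480/Em 530) followed at 1 s/cycle for 100 cycles in TRHR-expressing cells.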
D1 potentiator = enhances dopamine response at the human D1 receptor | P21728 | HEK293 TREx D1 cells, calcium flux, dopamine EC20 potentiation | potentiation, % at 10 µM | actives 0.036% (n = 360,000); in the data active = potentiation above about 30%; also: 0% is about no effect
* marks the source's active call; other numbers are inactive results; nt = no result given; ! = repeats disagree. Rule as the data show it, unless noted: active = activation above about 30%; inactive = the rest.

SMILES	D1 agonist	TRHR ag	D1 antagonist	TRHR enhancer	D1 potentiator
C/C(=N\NC(=O)c1nnn(-c2nonc2N)c1CN(C)c1ccccc1)c1cccc(O)c1	16.5	-0.9	-39.1*	28.1	-15.4
COc1ccc(C(=O)NC2CC2)cc1OC1CCN(Cc2ccccc2F)CC1	1.6	-0.9	-53.4*	-1.2	-3.9
O=C(NCCO)c1cccc(Nc2nc(-c3ccccc3)c3cc(Cl)ccc3n2)c1	0.4	-0.1	-23.7	31.4*	4.0
Cc1cccc(C)c1NC(=S)N1CCOCC1	3.9	0.5	-5.3	3.1	0.8
Cc1[nH]c(C)c(S(=O)(=O)N2CCN(c3ccccc3F)CC2)c1C(=O)N1CCCCC1	1.2	1.7	-6.6	4.4	-3.2
CCc1cccc(C)c1NC(=O)CN1CCCN(Cc2ccccc2Cl)S1(=O)=O	6.3	-0.3	12.9	-6.1	2.4
Fc1ccccc1Nc1c2c(nc3ccccc13)CCC2	2.7	-2.0	-33.5*	15.5	-5.2
O=C(CCc1ccccc1)N/N=C/c1cc(Br)ccc1O	29.1	-0.5	-43.3*	-1.5	-2.8
COc1ccc(C2CC(c3ccccc3)=NN2C(=O)COC(=O)c2cccnc2Cl)cc1 (stereo not drawn)	8.0	-0.9	-12.1	2.4	-5.3
CC(C)Nc1nc(NC(C)(C)C)nc(Oc2ccc(=O)n(-c3ccccc3)n2)n1	36.8*	2.9	3.6	7.3	3.2
Cc1ccc(NC(=O)c2ccccc2NS(=O)(=O)c2ccc(F)cc2)cc1S(=O)(=O)N1CCCCC1	27.5	2.4	-27.8	-8.6	-4.0
COc1ccccc1NC(=O)c1c(NC(=O)COc2ccccc2)sc2c1CCCCC2	0.4	0.2	4.1	-0.7	-1.8
O=C(Nc1ccc(Br)cc1)c1cccc(N2C(=O)C3CCCCC3C2=O)c1 (stereo not drawn)	8.5	-0.1	-13.5	-3.0	-4.7
O=C(NCc1ccco1)C1CCCCN1S(=O)(=O)c1ccc(F)cc1 (stereo not drawn)	-0.2	0.8	-38.7*	2.6	-6.2
Cc1nn(-c2ccccc2)c2nc(C3CC3)cc(C(=O)Nc3ccc(F)cc3)c12	9.0	2.4	-22.3	-11.9	-8.0
COc1cccc(NC(=S)NCCC(c2ccccc2)c2ccccc2)c1	19.7	-2.3	-49.9*	6.2	-9.0
CC(C)(C)c1ccc(C(=O)NCCCN2CCN(CCCNC(=O)c3ccc(C(C)(C)C)cc3)CC2)cc1	24.4	0.7	-30.3*	7.0	-7.4
O=C(CCN1CCN(C(c2ccccc2)c2ccccc2)CC1)N/N=C/c1ccc(O)cc1	2.4	-0.6	-72.1*	5.5	-5.6
COc1ccc(CNC(=O)c2cccnc2Sc2ccc(Cl)cc2)cc1	3.3	-0.4	2.9	0.4	0.8
N/C(=N\N=C/c1ccc(Br)cc1)N/N=C\c1ccc(Br)cc1	1.0	-0.4	9.6	4.5	-2.4
Cc1cc(=O)oc2cc(OCCSCCN3CCCCC3)ccc12	1.1	0.0	-37.1*	-0.9	-4.2
Cc1ccc(/C=C/C(=O)N2CCCC(C)C2)cc1 (stereo not drawn)	1.2	-0.3	-3.5	-0.9	-2.5
Cn1c(-c2c(N)n(-c3ccccc3)c3nc4ccccc4nc23)nc2ccccc21	50.5*	17.0	14.0	1.8	-0.7
CCc1ccc(NS(=O)(=O)c2ccc(-c3cc(C)no3)cc2)cc1	11.5	1.4	-5.4	5.3	-2.5
Cc1ccc2nc(NCCCN3CCOCC3)c(C=NCCCN3CCOCC3)c(=O)n2c1	0.9	0.3	11.1	31.8*	-8.4
SMILES	D1 agonist	TRHR ag	D1 antagonist	TRHR enhancer	D1 potentiator
O=C(NCc1ccccc1)C1CCCN1S(=O)(=O)c1ccc(F)cc1 (stereo not drawn)	-0.1	-1.9	4.8	-0.3	-0.8
Cc1ccccc1N1C(=O)c2cccc([N+](=O)[O-])c2C1=O	0.3	-0.4	-2.7	0.7	1.5
O=c1c(O)c(-c2cccs2)oc2ccccc12	252.3*	107.2*	27.6	4.3	6.8
O=C(CC(c1ccccc1)c1ccccc1)Nc1ncn[nH]1	1.5	-0.1	-35.9*	5.0	-4.7
COc1ccc2nc(SCC(=O)N3CC(=O)Nc4ccccc43)c(C#N)cc2c1	32.3*	9.2	-30.2*	-8.8	-3.2
O=C(Nc1cccc(F)c1)c1ccc(S(=O)(=O)N2CCCCC2)cc1	11.9	0.5	-43.4*	3.6	-8.0
Cc1ccc(C(C)C)c(OCCCn2c(=O)oc3ccccc32)c1	33.1*	2.8	4.7	1.4	-1.9
CC(C)C(=O)NC(=S)Nc1ccc(S(=O)(=O)N(C)Cc2ccccc2)cc1	1.7	-0.5	-34.6*	6.0	-11.3
c1ccc(Cc2nnc3sc(-c4cccnc4)nn23)cc1	4.6	-0.1	-6.9	8.8	6.5
CN1/C(=C\P(=O)(N(C)C)N(C)C)C(C)(C)c2ccccc21	8.4	1.6	-37.2*	-4.4	-3.4
Cc1cccc(NC(=O)c2c(Br)sc3c2CCCC3)c1	0.4	-0.3	-27.2	-9.5	-1.5
Cc1sc2nc(CN3CCCC3)nc(N3CCN(S(=O)(=O)c4cccs4)CC3)c2c1C	2.2	-0.1	-6.0	-16.4	1.9
COc1ccc(-c2cc(C(F)(F)F)nc(SCC(=O)N3CCCCC3)n2)cc1	3.7	0.5	-16.1	4.8	-7.2
Cc1oc(-c2cccc(Cl)c2)nc1CN1CCC(C(=O)NCCCN2CCN(c3cccc(Cl)c3)CC2)CC1	66.5*	0.7	-39.2*	1.1	-0.9
COc1ccccc1NS(=O)(=O)c1cccc(NC(=O)Nc2ccc(Cl)cc2)c1	14.8	0.6	-16.0	4.3	-7.5
Cc1cccc(C(C)(C)C)c1OCCOCCN1CCCC1	4.7	0.3	-7.4	4.0	8.0
COc1ccc(OC)c(CCNC(=O)CN2C(=O)COc3ccc(S(=O)(=O)N4CCCCCC4)cc32)c1	1.5	-0.9	1.5	-10.7	-1.0
Oc1ccc(-c2nnc(Nc3cccc(O)c3)c3ccccc23)cc1	2.0	-0.4	4.3	-0.8	10.4
N#Cc1cc(C(=O)c2ccccc2O)cn(-c2nccs2)c1=O	553.4*	292.2*	44.3	30.3*	18.4
Nc1ccc(Sc2cc(Cl)nc(N)n2)cc1	3.3	0.2	8.1	3.1	0.5
CCCCNC(=O)c1ccc2c(=O)n(-c3ccccc3)c(=O)[nH]c2c1	1.4	0.3	-64.5*	-0.1	-1.6
O=C(CNC(=O)c1ccccc1)N/N=C/c1ccccc1Cl	0.2	-0.3	-3.3	-5.6	31.8*
Cc1ccccc1OC(C)C(=O)N1CCC(Cc2ccccc2)CC1 (stereo not drawn)	13.1	-0.4	-46.8*	-4.7	-1.9
COc1ccc(CNC(=O)c2cc3cccc(O)c3oc2=N)cc1	8.1	-0.1	-6.1	-2.4	2.2
CC1CN(C(=O)COC(=O)CSc2ccc(C(N)=O)cc2[N+](=O)[O-])CC(C)O1 (stereo not drawn)	2.1	-0.1	3.8	4.8	8.4
